# Results taken from PubChem BioAssay (NCI).
# About 83,000 compounds went through this panel and 20% of them were active in at least one assay; those are over-represented in the sample as a whole.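 Negative percent growth values reflect cell death: -40 means 40% of the cells present at the start died, and -100 means all died.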 Calls of active or inactive are those of the source.
# Test system: OVCAR-4 ovarian
# Assay: NCI-60 one-dose screen, 48 h (100 = growth as untreated, 0 = no growth, -100 = all killed)
# Conditions: 10 µM unless noted
# Experimental: Growth inhibition of the OVCAR-4 human tumor cell line is measured as a screen for anti-cancer activity. Cells are grown in 96 well plates and exposed to the test compound for 48 hours. Compounds are tested at a single concentration, which is 10^-5 M for most compounds. The reported endpoint is percent growth (GI% or GIPRCNT), where numbers from 0 - 100% represent growth inhibition, and numbers from -100% - 0 represent cell death. For example, a value of 40 represents 60% growth inhibition. A value of 0 means no net growth occurred over the course of the experiment. A value of -40 indicates 40% of cells at the beginning of the experiment died by the end of the experiment. A value of -100 means all cells are dead at the end of the experiment.
# NCI-60 Human Tumor Cell Lines Screen was performed using the standard one-dose NCI protocol, which is described in more detail at https://dtp.cancer.gov/discovery_development/nci-60/default.htm.
# Compounds with GIPRCNT values below 10 were considered active. Activity score was based on GIPRCNT using the following formula: […]
# Score is 0 for GIPRCNT values of 100 or above, 50 for GIPRCNT values of 0, and 100 for GIPRCNT values of -100.
row,SMILES,growth
1,NC1(N2SC(S)=C3CCCC=C32)CCCCC1,107% (inactive)
2,O=C(/C=C/c1ccc(C(F)(F)F)cc1)c1ccc(Nc2nc(NCCO)nc(N3CCOCC3)n2)cc1,22.8% (inactive)
3,O=C(NC1C(O)OC(CO)C(O)C1O)NS(=O)(=O)c1ccc(Cl)cc1 (stereo not given),105% (inactive)
4,O=C(NCc1ccccc1)C1CN(c2ccc(Cl)cc2)N(c2ccc(Cl)cc2)C1=O (stereo not given),88.3% (inactive)
5,COc1cc2nc(NC3CCC3)nc(NC3CCN(C(C)C)CC3)c2cc1OC,62.5% (inactive)
6,Oc1c(CN2CCN(c3ccccc3F)CC2)cc(Br)c2cccnc12,-81% (active)
7,O=C1/C(=C/c2ccc(O)cc2)COc2ccc(O)cc21,102% (inactive)
8,CCCCCCc1cc2cc(-c3nc4ccccc4[nH]3)c(=Nc3ccccc3C)oc2cc1O,39.4% (inactive)
9,Clc1ccc(-c2nnc(COc3ccc(C4=NNC(c5ccco5)C4)cc3)o2)cc1 (stereo not given),77% (inactive)
10,O=C(Nc1ccc(Br)cc1F)c1cc(I)ccc1O,15.4% (inactive)
11,COc1ccc(C2NCCc3c2[nH]c2ccccc32)cc1CN1CCN(c2ccc(F)cc2)CC1 (stereo not given),65.3% (inactive)
12,O=C1/C=C/[C@@H](O)[C@@H]2C[C@@H](O)C[C@H]2/C=C/CCCCO1,20.9% (inactive)
13,O=S1(=O)N(Cc2ccccc2)[C@@H](Cc2ccccc2)[C@H](O)[C@H](O)[C@H](Cc2ccccc2)N1Cc1ccccc1,15.4% (inactive)
14,O=NN(Cc1cccnc1)C(=O)NC1CCCCC1,104% (inactive)
15,Nc1nc(-c2cnccn2)nn1-c1nc2ccccc2s1,97.7% (inactive)
16,COc1ccc2oc(=O)cc(Cn3cc(Cn4cnc5c4c(=O)n(C)c(=O)n5C)nn3)c2c1,103% (inactive)
17,O=C(NC(=S)Nc1cccc(NC(=S)NC(=O)c2ccccc2)c1)c1ccccc1,16.4% (inactive)
18,Clc1ccc(COc2ccc(Nc3ncnc4onc(-c5ccccc5)c34)cc2)cc1,7.69% (active)
19,CCOC(=O)c1c(C=O)nc2ccccc2c1/C=C/c1ccc(Cl)cc1,85.6% (inactive)
20,COc1ccc(C2C3=C(COC3=O)N(CCO)c3cc4c(cc32)CCC4)cc1OC (stereo not given),28.3% (inactive)

row,SMILES,growth
1,CCCSC1=NC2C(N(CC)C(=O)N2CC)N1/N=C/C=C/c1ccccc1[N+](=O)[O-] (stereo not given),39.9% (inactive)
2,O=c1c2cc(F)ccc2sc2c(Nc3ccncc3)nc3ccccc3c12,-67.5% (active)
3,O=C(Nc1ccc(N2CCNCC2)cn1)c1[nH]ncc1Nc1ncnc2sc3c(c12)CCC3,-53.6% (active)
4,COC(=O)[C@@H]1CCCN1C(=O)[C@H]1CCCN1C(=O)[C@@H](Cc1c[nH]c2ccccc12)NC(=S)Nc1cc(C(F)(F)F)cc(C(F)(F)F)c1,47.2% (inactive)
5,O=c1nc2sc3nc4ccccc4cc3cc-2s1,115% (inactive)
6,NCCOc1ncccc1/C=C1\c2ccccc2-c2ccc(F)cc21,43.3% (inactive)
7,COc1ccc(Cn2cc(Cn3cc(C=C4C(=O)NC(=O)NC4=O)c4ccccc43)nn2)cc1,82.4% (inactive)
8,CSc1nc2c(c(=O)[nH]1)N=C1c3ccccc3C(=O)C1C(c1ccc(F)cc1)N2 (stereo not given),41.2% (inactive)
9,COc1nccc2cc3c(=O)n4c(cc5ccccc54)c(=O)n3c12,97.3% (inactive)
10,COc1ccc(N(C)c2nc(N)nc3sc4c(c23)CCCC4)cc1,36.2% (inactive)
11,COc1ccc(/C=C/C(=O)c2c(C)nc3ccccc3c2/C=C/c2ccccc2)cc1O,61.9% (inactive)
12,O=C(Nc1ccc(Cl)cc1)c1cc2ccccc2cc1OP(=O)(O)O,25% (inactive)
13,O=C(Nc1ccc(N2CCNCC2)cc1)c1[nH]ncc1Nc1ncnc2sc3c(c12)CCC3,15.8% (inactive)
14,COC(=O)C1(C)CCC[C@]2(C)[C@H]3C[C@H]4C(C(C)C)=C[C@]3(CC[C@@H]12)[C@H]1[C@@H]4[C@@H](OCC#CCN2CCOCC2)CC[C@@H]1OCC#CCN1CCOCC1 (stereo not given in full),64.7% (inactive)
15,CCCCc1c(CCC)c(=N)c2ccccc2n1C,73.4% (inactive)
16,CCN(CCO)CCNc1ccc(C)c2sc3cc(Cl)ccc3c(=O)c12,70.8% (inactive)
17,CCN1C(=O)N(CC)C2Nn3c(s/c(=C\c4ccccc4F)c3=O)=NC21 (stereo not given),84.9% (inactive)
18,COc1ccc2occ(C3=C(c4c[nH]c5ccccc45)C(=O)NC3=O)c2c1,-24.3% (active)
19,NC(CCc1nc2ccccc2c(=O)[nH]1)C(=O)O (stereo not given),103% (inactive)
20,O=C(N=Nc1c(O)[nH]c2ccccc12)c1oc2ccccc2c1CN1CCN(c2ccccc2)CC1,-79% (active)
